Data on 18 compounds can be found in PubChem BioAssay (EPA / NIEHS).

Results filed as inconclusive are left out. Active and inactive are the calls of the source. How the source made its calls: active means hit-call score of the fitted dose curve at least 0.9, where 1 is the maximum; inconclusive means response in the unintended direction; inactive means score below 0.9.

Assay [1] concerns the target human Dopamine Receptor D4.4 (DRD4.4), DRD4 (gene 1815) (UniProt P21917). The experiment in a line: NVS_GPCR_hDRD4.4: NovaScreen (NVS) G Protein-Coupled Receptor Assay for human Dopamine Receptor D4.4 (DRD4.4) (AID 2283264). Put shortly:
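Filter-binding assay with a tritiated or iodinated ligand, cell-free receptor prepared from CHO, 1 hour. Loss of bound radioactivity versus DMSO; single 25 uM duplicate screen, then concentration-response for actives.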

The target of assay [2] is Muscarinic acetylcholine receptor M1 (Homo sapiens) (UniProt P11229). The experiment in a line: NVS_GPCR_hM1: NovaScreen (NVS) G Protein-Coupled Receptor Assay for human Muscarinic, M1 Receptor (AID 2283270). Put shortly:
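Actives from a duplicate 25 uM single-point screen were retested in concentration series. Binding measured as displacement of a radioligand from CHO-derived receptor preparation, 1 h incubation, filtration and scintillation counting, analysed as signal loss against DMSO.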

In assay [3] the target is Muscarinic acetylcholine receptor M3 (Homo sapiens) (UniProt P20309). Kind of assay: NVS_GPCR_hM3: NovaScreen (NVS) G Protein-Coupled Receptor Assay for human Muscarinic, M3 Receptor (AID 2283272). Put shortly: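 Radioligand displacement binding on human M3 receptor in CHO-derived membranes, 1 h incubation, filter-based scintillation counting. Primary screen in duplicate at 25 uM; actives followed up in concentration series; loss of signal versus DMSO.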

The target in assay [4] is Muscarinic acetylcholine receptor M2 (Homo sapiens) (UniProt P08172). Kind of assay: NVS_GPCR_hM2: NovaScreen (NVS) G Protein-Coupled Receptor Assay for human Muscarinic, M2 Receptor (AID 2283273). The method, boiled down:
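Filter-based radiodetection read bound radioligand 1 h after dosing CHO-derived membrane protein. Single-concentration duplicates (25 uM) first, then concentration-response for actives; signal loss versus DMSO scored.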

The target of assay [5] is human Muscarinic, M4 Receptor, CHRM4 (gene 1132) (UniProt P08173). The experiment in a line: NVS_GPCR_hM4: NovaScreen (NVS) G Protein-Coupled Receptor Assay for human Muscarinic, M4 Receptor (AID 2283274). Put shortly: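 Filter-based scintillation counting of radioligand bound to CHO-expressed human M4 preparations after 1 h; loss of signal fitted versus DMSO. Initial duplicate testing at 25 uM, concentration-response follow-up for actives.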

Assay [6] has as its target human Dopamine Receptor D2 (DRD2), DRD2 (gene 1813) (UniProt P14416). Kind of assay: NVS_GPCR_hDRD2s: NovaScreen (NVS) G Protein-Coupled Receptor Assay for human Dopamine Receptor D2 (DRD2) (AID 2283266). Put shortly:
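Test compound (25 uM, duplicate in the primary screen; concentration series at follow-up) competed with radioligand for human DRD2 in CHO-derived membrane protein. Filter-based scintillation counting was done 1.5 hours after dosing, with loss of signal analysed against DMSO.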

The target of assay [7] is human Opioid Receptor Delta 1 (Opiate D1), OPRD1 (gene 4985) (UniProt P41143). The experiment in a line: NVS_GPCR_hOpiate_D1: NovaScreen (NVS) G Protein-Coupled Receptor Assay for human Opioid Receptor Delta 1 (Opiate D1) (AID 2283280). Put shortly:
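Membrane preparations from CHO cells bearing the human receptor were incubated 1 h with test chemical, and bound radioligand was counted after filtration. Actives from 25 uM duplicate screening were retested in concentration-response.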

For assay [8], the target named is human Neurokinin, NK2 Receptor, TACR2 (gene 6865) (UniProt P21452). The experiment in a line: NVS_GPCR_hNK2: NovaScreen (NVS) G Protein-Coupled Receptor Assay for human Neurokinin, NK2 Receptor (AID 2283278).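 Further: actives reduce bound radioligand signal relative to DMSO baseline.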 The method, boiled down:
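Cell-free radioligand binding using receptor protein extracted from CHO cells; readings taken 4 hours after chemical dosing by filter-based scintillation counting. Primary screen ran single concentration (25 uM) in duplicate; actives followed up in concentration series, loss-of-signal versus DMSO baseline.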

Assay [9] addresses Type-1 angiotensin II receptor (Homo sapiens) (UniProt P30556). The experiment in a line: NVS_GPCR_hAT1: NovaScreen (NVS) G Protein-Coupled Receptor Assay for human Angiotensin II receptor type 1 (AT1) (AID 2283263). Put shortly:
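Hits from a 25 uM duplicate screen (threshold e.g. 30% inhibition) were run in concentration-response with 50 uM top concentration. Displacement of specific radioligand from KAN-TS membrane preparations measured after 3 h by filter scintillation, DMSO as baseline.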

In assay [10] the target is Neuropeptide Y receptor type 2 (Homo sapiens) (UniProt P49146). The experiment in a line: NVS_GPCR_hNPY2: NovaScreen (NVS) G Protein-Coupled Receptor Assay for human Neuropeptide Receptor Y2 (NPY2) (AID 2283277). Put shortly:
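Chemicals were first tested in duplicate at 25 uM, then actives in singleton concentration series to 50 uM. Tracer binding to SK-N-MC-derived protein measured cell-free after 1 h via filter scintillation; signal loss relative to DMSO.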

In assay [11] the target is human Neurotensin Receptor (NTS), NTSR1 (gene 4923) (UniProt P30989). Kind of assay: NVS_GPCR_hNTS: NovaScreen (NVS) G Protein-Coupled Receptor Assay for human Neurotensin Receptor (NTS) (AID 2283279). Put shortly: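 Compounds competed with a radiolabelled ligand for binding to CHO-derived human neurotensin receptor; bound signal counted after filtration, 1 h. Screened first at a single concentration of 25 uM in duplicate, then concentration series to 50 uM maximum for actives.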

Assay [12] addresses Beta-2 adrenergic receptor (Homo sapiens) (UniProt P07550). The experiment in a line: NVS_GPCR_hAdrb2: NovaScreen (NVS) G Protein-Coupled Receptor Assay for human Adrenergic, Beta 2 Receptor (Adrb2) (AID 2283261). Put shortly: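 Compounds screened in duplicate at 25 uM, then actives in concentration series. Human beta-2 receptor from CHO material, cell-free; radioligand displacement after 1 h measured by filtration and scintillation against DMSO baseline.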

Assay [13] addresses D(1A) dopamine receptor (Homo sapiens) (UniProt P21728). Kind of assay: NVS_GPCR_hDRD1: NovaScreen (NVS) G Protein-Coupled Receptor Assay for human Dopamine Receptor D1 (DRD1) (AID 2283269). The method, boiled down: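 Cell-free competition with radioligand, filter-trapped and scintillation-counted 1 h post-dose, using HEK293-derived human D1 preparation. Duplicate single-point testing at 25 uM first, then concentration series for actives; DMSO served as baseline, loss-of-signal scored.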

Assay [14] concerns the target human Neuropeptide Receptor Y1 (NPY1), NPY1R (gene 4886) (UniProt P25929). Kind of assay: NVS_GPCR_hNPY1: NovaScreen (NVS) G Protein-Coupled Receptor Assay for human Neuropeptide Receptor Y1 (NPY1) (AID 2283276). The method, boiled down:
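Displacement of specific radioligand from NPY1 receptor of SK-N-MC origin, read by filtration and scintillation after 1 h. Compounds first tested at 25 uM in duplicate, then actives in concentration series; signal loss relative to DMSO.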

Assay [15] addresses human Thromboxane A2 Receptor (TXA2), TBXA2R (gene 6915) (UniProt P21731). The experiment in a line: NVS_GPCR_hTXA2: NovaScreen (NVS) G Protein-Coupled Receptor Assay for human Thromboxane A2 Receptor (TXA2) (AID 2283282).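 Further: actives reduce bound radioligand signal relative to DMSO baseline.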 The method, boiled down:
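Human platelet-derived receptor preparation incubated with test chemical and radiolabelled ligand for 1 hour, cell-free. Bound label was separated by filtration and counted; displacement relative to DMSO controls gave activity, screened at 25 uM, then titrated.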

The target of assay [16] is human Purinergic Receptor P2Y, P2RY1 (gene 5028) (UniProt P47900). The experiment in a line: NVS_GPCR_hPY2: NovaScreen (NVS) G Protein-Coupled Receptor Assay for human Purinergic Receptor P2Y (AID 2283281). The method, boiled down:
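Filtration scintillation readout of radioligand displacement on U937 extract, measured 1 h post-dosing. Single 25 uM duplicate screen, then singleton concentration series to 50 uM for chemicals passing threshold; DMSO as baseline.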

Assay [17] addresses human Leukotriene B4 Receptor 1 (LTB4-BLT1), LTB4R (gene 1241) (UniProt Q15722). The experiment in a line: NVS_GPCR_hLTB4_BLT1: NovaScreen (NVS) G Protein-Coupled Receptor Assay for human Leukotriene B4 Receptor 1 (LTB4-BLT1) (AID 2283271). The method, boiled down: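 Cell-free human neutrophil receptor preparation, 1 h exposure, radioligand binding read by filter scintillation counting. Single 25 uM duplicate screen, then concentration series topping at 50 uM; binding loss scored against DMSO baseline.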

Chain of Muscarinic acetylcholine receptor M1 (Homo sapiens) (P11229 whole entry, looked up): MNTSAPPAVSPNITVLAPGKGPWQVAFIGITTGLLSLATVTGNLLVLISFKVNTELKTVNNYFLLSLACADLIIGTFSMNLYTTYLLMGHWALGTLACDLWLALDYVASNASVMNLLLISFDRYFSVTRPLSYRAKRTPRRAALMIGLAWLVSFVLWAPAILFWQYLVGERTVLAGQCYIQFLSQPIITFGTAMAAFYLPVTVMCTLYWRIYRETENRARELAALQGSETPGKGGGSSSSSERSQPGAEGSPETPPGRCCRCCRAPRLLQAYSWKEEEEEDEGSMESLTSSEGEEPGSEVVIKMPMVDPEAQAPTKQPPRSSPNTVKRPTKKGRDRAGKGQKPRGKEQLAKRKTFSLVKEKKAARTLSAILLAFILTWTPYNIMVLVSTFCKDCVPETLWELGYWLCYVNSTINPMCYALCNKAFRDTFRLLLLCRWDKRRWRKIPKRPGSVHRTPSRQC
Chain of Type-1 angiotensin II receptor (Homo sapiens) (P30556 whole entry, looked up): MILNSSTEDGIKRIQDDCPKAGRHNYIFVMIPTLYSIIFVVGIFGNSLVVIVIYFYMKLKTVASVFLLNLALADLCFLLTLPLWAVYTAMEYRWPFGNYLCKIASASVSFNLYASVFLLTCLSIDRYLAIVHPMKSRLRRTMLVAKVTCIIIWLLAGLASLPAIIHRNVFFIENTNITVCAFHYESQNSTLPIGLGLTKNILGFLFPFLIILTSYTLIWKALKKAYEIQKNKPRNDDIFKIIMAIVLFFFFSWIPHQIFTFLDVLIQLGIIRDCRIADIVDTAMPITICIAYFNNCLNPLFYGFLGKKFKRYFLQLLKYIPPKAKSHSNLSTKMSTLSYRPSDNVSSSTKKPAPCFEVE
Chain of human Neurotensin Receptor (NTS), NTSR1 (gene 4923) (P30989 whole entry, looked up): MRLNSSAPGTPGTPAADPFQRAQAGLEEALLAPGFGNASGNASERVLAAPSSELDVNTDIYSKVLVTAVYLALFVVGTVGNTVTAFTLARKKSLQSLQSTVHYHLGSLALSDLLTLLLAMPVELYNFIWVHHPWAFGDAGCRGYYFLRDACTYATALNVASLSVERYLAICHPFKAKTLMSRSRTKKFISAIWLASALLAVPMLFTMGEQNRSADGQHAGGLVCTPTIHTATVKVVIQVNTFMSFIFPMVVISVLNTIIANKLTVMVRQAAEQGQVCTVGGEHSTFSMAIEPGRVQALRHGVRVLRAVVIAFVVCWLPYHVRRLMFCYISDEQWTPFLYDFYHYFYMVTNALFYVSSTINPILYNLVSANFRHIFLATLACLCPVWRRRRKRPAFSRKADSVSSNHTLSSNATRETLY
Chain of human Neurokinin, NK2 Receptor, TACR2 (gene 6865) (P21452 whole entry, looked up): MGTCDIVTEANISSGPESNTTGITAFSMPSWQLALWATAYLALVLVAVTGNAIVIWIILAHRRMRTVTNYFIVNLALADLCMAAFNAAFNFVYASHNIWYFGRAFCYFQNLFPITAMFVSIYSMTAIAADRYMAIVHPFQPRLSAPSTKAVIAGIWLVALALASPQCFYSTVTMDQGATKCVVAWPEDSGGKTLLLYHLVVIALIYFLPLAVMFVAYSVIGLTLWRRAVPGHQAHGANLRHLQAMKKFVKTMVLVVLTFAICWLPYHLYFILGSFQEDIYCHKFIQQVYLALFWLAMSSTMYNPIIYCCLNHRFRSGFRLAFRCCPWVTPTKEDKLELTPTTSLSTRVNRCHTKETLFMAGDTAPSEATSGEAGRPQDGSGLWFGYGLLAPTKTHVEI
Chain of human Thromboxane A2 Receptor (TXA2), TBXA2R (gene 6915) (P21731 whole entry, looked up): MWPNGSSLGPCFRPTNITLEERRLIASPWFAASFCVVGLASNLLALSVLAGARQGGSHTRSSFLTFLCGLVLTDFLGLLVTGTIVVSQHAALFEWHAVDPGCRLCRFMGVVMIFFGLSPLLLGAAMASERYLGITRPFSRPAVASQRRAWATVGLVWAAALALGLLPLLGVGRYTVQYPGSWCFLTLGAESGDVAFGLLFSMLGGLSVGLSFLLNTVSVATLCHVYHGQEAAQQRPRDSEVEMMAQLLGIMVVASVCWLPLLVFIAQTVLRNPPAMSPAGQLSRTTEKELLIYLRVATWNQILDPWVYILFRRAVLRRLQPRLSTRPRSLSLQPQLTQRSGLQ
Chain of Muscarinic acetylcholine receptor M2 (Homo sapiens) (P08172 whole entry, looked up): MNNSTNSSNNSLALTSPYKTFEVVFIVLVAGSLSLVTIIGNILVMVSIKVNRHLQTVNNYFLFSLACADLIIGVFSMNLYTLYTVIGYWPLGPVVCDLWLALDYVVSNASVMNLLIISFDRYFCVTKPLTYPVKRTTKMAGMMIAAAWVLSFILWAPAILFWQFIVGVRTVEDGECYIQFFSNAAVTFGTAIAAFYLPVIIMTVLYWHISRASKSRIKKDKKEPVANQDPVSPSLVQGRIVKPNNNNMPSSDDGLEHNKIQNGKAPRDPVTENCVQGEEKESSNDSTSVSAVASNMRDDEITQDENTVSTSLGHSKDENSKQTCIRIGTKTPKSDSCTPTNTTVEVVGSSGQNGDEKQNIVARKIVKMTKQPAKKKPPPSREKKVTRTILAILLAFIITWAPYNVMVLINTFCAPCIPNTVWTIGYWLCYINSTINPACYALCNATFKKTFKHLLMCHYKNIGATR
Chain of Muscarinic acetylcholine receptor M3 (Homo sapiens) (P20309 whole entry, looked up): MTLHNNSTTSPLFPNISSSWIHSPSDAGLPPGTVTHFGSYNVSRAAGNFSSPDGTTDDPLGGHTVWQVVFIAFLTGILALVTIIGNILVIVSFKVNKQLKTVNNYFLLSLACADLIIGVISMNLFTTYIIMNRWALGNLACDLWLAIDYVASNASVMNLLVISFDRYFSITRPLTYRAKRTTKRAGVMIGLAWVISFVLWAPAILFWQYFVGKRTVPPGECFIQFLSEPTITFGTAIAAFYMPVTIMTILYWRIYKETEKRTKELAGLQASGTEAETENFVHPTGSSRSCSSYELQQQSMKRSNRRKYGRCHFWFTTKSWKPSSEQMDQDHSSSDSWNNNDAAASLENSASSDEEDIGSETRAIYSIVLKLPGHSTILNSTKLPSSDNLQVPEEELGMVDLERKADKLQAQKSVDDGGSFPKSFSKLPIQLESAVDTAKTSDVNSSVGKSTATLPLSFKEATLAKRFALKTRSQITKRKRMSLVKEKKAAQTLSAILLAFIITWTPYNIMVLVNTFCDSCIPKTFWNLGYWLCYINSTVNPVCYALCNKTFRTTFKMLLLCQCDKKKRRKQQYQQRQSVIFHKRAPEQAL
Chain of human Muscarinic, M4 Receptor, CHRM4 (gene 1132) (P08173 whole entry, looked up): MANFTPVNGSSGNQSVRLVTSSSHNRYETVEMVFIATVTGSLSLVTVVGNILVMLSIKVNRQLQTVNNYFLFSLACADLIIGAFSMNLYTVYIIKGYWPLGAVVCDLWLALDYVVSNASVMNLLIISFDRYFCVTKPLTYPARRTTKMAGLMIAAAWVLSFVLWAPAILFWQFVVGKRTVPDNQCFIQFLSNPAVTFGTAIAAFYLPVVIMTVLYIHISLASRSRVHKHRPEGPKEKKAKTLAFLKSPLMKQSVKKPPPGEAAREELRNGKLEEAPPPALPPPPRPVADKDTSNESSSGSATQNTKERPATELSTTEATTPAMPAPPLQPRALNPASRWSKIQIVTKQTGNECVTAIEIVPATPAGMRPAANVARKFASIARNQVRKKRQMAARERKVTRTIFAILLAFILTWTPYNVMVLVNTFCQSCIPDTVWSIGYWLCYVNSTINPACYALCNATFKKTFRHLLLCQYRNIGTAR
Chain of D(1A) dopamine receptor (Homo sapiens) (P21728 whole entry, looked up): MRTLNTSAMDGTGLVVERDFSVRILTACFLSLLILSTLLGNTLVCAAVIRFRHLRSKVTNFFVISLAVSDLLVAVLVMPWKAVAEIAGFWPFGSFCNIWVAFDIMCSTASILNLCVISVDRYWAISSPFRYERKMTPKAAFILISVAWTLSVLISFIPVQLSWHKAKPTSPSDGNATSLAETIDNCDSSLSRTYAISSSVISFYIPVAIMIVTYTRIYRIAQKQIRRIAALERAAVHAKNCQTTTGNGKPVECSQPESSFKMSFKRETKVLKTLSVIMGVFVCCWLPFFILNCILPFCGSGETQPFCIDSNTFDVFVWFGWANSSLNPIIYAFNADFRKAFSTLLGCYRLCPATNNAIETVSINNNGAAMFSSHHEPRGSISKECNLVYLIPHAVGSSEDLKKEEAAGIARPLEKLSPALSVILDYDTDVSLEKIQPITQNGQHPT
Chain of human Opioid Receptor Delta 1 (Opiate D1), OPRD1 (gene 4985) (P41143 whole entry, looked up): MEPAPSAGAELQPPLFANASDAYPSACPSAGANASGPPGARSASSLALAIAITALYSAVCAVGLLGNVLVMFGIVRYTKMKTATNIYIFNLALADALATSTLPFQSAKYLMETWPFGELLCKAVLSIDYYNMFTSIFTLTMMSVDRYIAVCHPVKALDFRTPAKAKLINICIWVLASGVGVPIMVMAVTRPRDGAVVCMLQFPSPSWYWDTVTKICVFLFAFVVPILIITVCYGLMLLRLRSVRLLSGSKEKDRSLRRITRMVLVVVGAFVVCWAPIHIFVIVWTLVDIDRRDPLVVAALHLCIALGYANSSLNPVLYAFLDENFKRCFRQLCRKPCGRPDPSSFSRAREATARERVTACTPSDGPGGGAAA
Chain of human Neuropeptide Receptor Y1 (NPY1), NPY1R (gene 4886) (P25929 whole entry, looked up): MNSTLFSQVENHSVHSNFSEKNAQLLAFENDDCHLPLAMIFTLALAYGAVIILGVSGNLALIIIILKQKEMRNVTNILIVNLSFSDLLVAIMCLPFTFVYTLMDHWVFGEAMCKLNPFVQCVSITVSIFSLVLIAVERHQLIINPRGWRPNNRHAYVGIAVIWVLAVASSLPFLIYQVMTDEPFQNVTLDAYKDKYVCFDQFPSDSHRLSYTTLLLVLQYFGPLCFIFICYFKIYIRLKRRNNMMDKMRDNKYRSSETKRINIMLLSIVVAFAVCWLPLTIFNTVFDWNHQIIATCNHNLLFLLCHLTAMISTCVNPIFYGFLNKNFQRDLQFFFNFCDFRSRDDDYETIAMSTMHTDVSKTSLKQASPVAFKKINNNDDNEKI

Take `Cc1cc(C2CC2)nc(Nc2ccccc2)n1`: the AC50 was 12.3 µM (active) in assay [1]; 10.1 µM (active) in assay [2]; 5.41 µM (active) in assay [3]; 6.13 µM (active) in [4]; 6.51 µM (active) in assay [5].

For the compound `O=C(O)c1cc(Oc2ccc(C(F)(F)F)cc2Cl)ccc1[N+](=O)[O-]`, the compound was called inactive in assay [6] and in assay [7].

Turning to `C#CCC1=C(C)C(OC(=O)C2C(C=C(C)C)C2(C)C)CC1=O` (stereo unspecified), the AC50 in assay [2] is 11 µM (active); in assay [3], 7.59 µM (active). Moreover, the compound was called inactive in assay [8].

On to `CCOP(=O)(OCC)Oc1cc(C)nc(C(C)C)n1`, for which the compound was classed as inactive in assay [9].

Regarding `CC(C)[C@H](C(=O)O[C@H](C#N)c1cccc(Oc2ccccc2)c1)c1ccc(Cl)cc1`, the AC50 in [8] is 4.82 µM (active).

Regarding `Nc1nc(N)nc(NC2CC2)n1`, the outcome in [10] was inactive.

On to `CCCCOC(=O)[C@@H](C)Oc1ccc(Oc2ccc(C#N)cc2F)cc1`, for which the compound was called inactive in [11].

In the case of `CCCSP(=O)(OCC)Oc1ccc(Br)cc1Cl` (stereo unspecified), the compound was called inactive in [9].

Regarding `CC[C@H](C)[C@H]1O[C@]2(C=C[C@@H]1C)C[C@@H]1C[C@@H](C/C=C(\C)[C@@H](O[C@H]3C[C@H](OC)[C@@H](O[C@H]4C[C@H](OC)[C@@H](NC)[C@H](C)O4)[C@H](C)O3)[C@@H](C)/C=C/C=C3\CO[C@@H]4[C@H](O)C(C)=C[C@@H](C(=O)O1)[C@]34O)O2`, the AC50 in assay [12] was 18.1 µM (active); in [9] it was 17 µM (active); in [1], 16.2 µM (active); in assay [6], 25 µM (active); in assay [13], 8.1 µM (active); in [2], 12.6 µM (active). For the same compound, the AC50 was 10.1 µM (active) in assay [3]; 12.9 µM (active) in [5]; 18.3 µM (active) in assay [14]; 8.41 µM (active) in assay [8]; 0.00229 µM (active) in assay [11]; 15.5 µM (active) in [7]. Moreover, the AC50 in [15] was 14.5 µM (active).

As to `COP(=O)(OC)OC(Br)C(Cl)(Cl)Br` (stereo unspecified), the AC50 in assay [9] was 13.5 µM (active); in assay [13], 11.8 µM (active); in assay [14], 15.5 µM (active).

On to `CC(C)N(C(=O)SCC(Cl)=C(Cl)Cl)C(C)C`, for which the outcome in [5] was inactive.

In the case of `CN(C)[C@@H]1C(=O)C(C(N)=O)=C(O)[C@@]2(O)C(=O)C3=C(O)c4c(O)cccc4[C@@](C)(O)[C@H]3[C@H](O)[C@@H]12`, the compound was classed as inactive in assay [16] and in assay [15].

Consider `CC(C1CC1)C(O)(Cn1cncn1)c1ccc(Cl)cc1` (stereo unspecified), for which the AC50 in assay [5] was 12.1 µM (active).

`C[N+]1(C)CCCCC1`: the call in assay [4] and in [10] was inactive.

Regarding `CCOP(=S)(OCC)Oc1cc(C)nc(C(C)C)n1`, the result in [9] and in assay [11] was inactive.

As for `COc1cc(OC)nc(Sc2cccc(Cl)c2C(=O)O)n1`, the result in [9] and in assay [17] was inactive. Also, the AC50 in assay [15] is 4.45 µM (active).

Regarding `CC1(C(=O)Nc2ccc(O)c(Cl)c2Cl)CCCCC1`, the concentration at half-maximal activity (AC50) in assay [8] is 3.04 µM (active).

`CCCOCC(=Nc1ccc(Cl)cc1C(F)(F)F)n1ccnc1`: the AC50 in [13] was 9.19 µM (active). Moreover, the outcome in [4] and in [8] was inactive.

One may read the AC50 as the midpoint of the concentration-response curve, whichever way the signal moves.
